# Test results from PubChem BioAssay AID485317 (Broad Institute, 2010).
# About 11,000 (3.8%) of roughly 290,000 compounds were called active. The full list was thinned out, with actives kept by preference. A number with no mark means an inactive call.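 The calls were made as follows: active = mean replicate inhibition above about 79%, with every replicate also reaching it (limit read from the data); inconclusive = only one of the two criteria met; inactive = mean below limit and not every replicate reaching it.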
# Biological target: FAD-linked sulfhydryl oxidase ALR (Homo sapiens) (UniProt P55789)
# Test: inhibitors of human ALR sulfhydryl oxidase, primary screen, biochemical, H2O2 detection, HRP-luminol luminescence, single point (AID 485317)
# Conditions: purified ALR, DTT oxidation, hits give high values, concentration not given here
# Chain of FAD-linked sulfhydryl oxidase ALR (Homo sapiens) (P55789 whole entry, looked up): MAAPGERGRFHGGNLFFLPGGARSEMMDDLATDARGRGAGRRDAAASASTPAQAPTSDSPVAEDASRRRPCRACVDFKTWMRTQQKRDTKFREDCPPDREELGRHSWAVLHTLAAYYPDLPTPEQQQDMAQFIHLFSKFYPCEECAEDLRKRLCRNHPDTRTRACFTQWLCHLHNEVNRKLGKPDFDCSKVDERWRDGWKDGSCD
row,SMILES,inhibition
1,Nc1ccc(-c2nnc(-c3ccccc3)o2)cc1,36.1%
2,CCCCn1c(-c2cccc(C)c2)nc2cc3[nH]c(=O)c(C(C)C)nc3cc21,-32.5%
3,CC(C)(C)NCc1cc(Br)ccc1OC1CCCC1,-4.37%
4,COc1ccc(-c2nnc(SCC(=O)c3ccco3)n2-c2ccccc2)cc1,-5.92%
5,O=C(NCC(c1ccco1)N1CCc2ccccc21)c1cccc(F)c1 (stereo unspecified),95.5% (active)
6,Cc1cc(C)c(-c2c(O)c3ccccc3n(C)c2=O)c(C)c1,-13.7%
7,O=C(COC(=O)c1ccc(F)c(S(=O)(=O)N2CCOCC2)c1)NCc1ccc2c(c1)OCO2,-8.6%
8,O=C(CSc1ccc(-c2ccco2)nn1)Nc1cccc(F)c1,-14%
9,O=C(NNC(=O)C1CCC1)c1ccccc1,-8.4%
10,O=C(CSc1n[nH]c(-c2cccnc2)n1)Nc1ccc(Cl)cc1,5.84%
11,C/C(=N\Nc1nc2ccccc2[nH]1)c1cccs1,99% (active)
12,Cc1ccc(NNC(=O)c2cccs2)cc1Cl,2.62%
13,Cc1ccc(NC(=O)CSc2nnc(COc3ccccc3C)o2)cc1,-0.274%
14,CCC(=O)N1CCN=C1SCc1ccc(F)cc1,98.7% (active)
15,COc1ccc(-c2csc(Cc3nc(O)cs3)n2)cc1,86.8% (active)
16,COc1cc(NC(=O)COC(=O)c2cc(S(=O)(=O)N3CCOCC3)ccc2F)cc(OC)c1,-2.6%
17,O=C(CCCOc1ccccc1)NCc1ccco1,86.9% (active)
18,CCOc1ccc(NC(=O)COc2ccc(C(=O)N3CCC(C(N)=O)CC3)cc2OC)cc1,-0.853%
19,CCN(Cc1ccccc1)C(=O)Cc1ccc(OC)c(S(=O)(=O)N2CCOCC2)c1,-3.18%
20,CC(C)C1N=C2c3ccccc3N=C(SCC(=O)c3ccc(O)c(O)c3)N2C1=O (stereo unspecified),99.7% (active)
21,O=C(OCCN1C(=O)c2ccccc2C1=O)[C@@H]1CC(O)CN1S(=O)(=O)c1ccccc1[N+](=O)[O-] (stereo partly specified),-2.79%

row,SMILES,inhibition
1,Cc1ccc(-c2ccnc3[nH]n(-c4ccccc4)c(=O)c23)cc1,1.8%
2,O=C1CCC/C=C\C[C@@H](CC(=O)N(CCO)Cc2ccccc2)C(=O)NCCO1,0.845%
3,CN(CC(=O)Nc1ccc(Cl)c(C(F)(F)F)c1)C(=O)CCC(=O)c1ccccc1,-3.88%
4,Cc1nnc(SCC2=C(C(=O)O)N3C(=O)C(NC(=O)Cn4nc(C)c(Cl)c4C)C3SC2)s1 (stereo unspecified),-10.4%
5,COc1cccc(C(=O)OCC(=O)c2[nH]c(C)c(C(C)=O)c2C)c1,-3.4%
6,Cc1cccc(N2CC(C(=O)Nc3ccccc3N3CCCC3)CC2=O)c1C (stereo unspecified),98.4% (active)
7,O=C(O)c1ccc(Cn2c(=S)[nH]c3cc(Cl)ccc3c2=O)cc1,94.9% (active)
8,COc1ccc(C(CNC(=O)c2ccc(S(=O)(=O)Nc3ccccc3C)cc2)N2CCOCC2)cc1 (stereo unspecified),1.74%
9,CCN(CC)c1ccc(NC(=O)CN2CCN(c3ccccn3)CC2)cc1,99.3% (active)
10,COc1ccc(N2CCN(C(=O)CCNC(=O)c3ccc(Br)cc3)CC2)cc1,-0.657%
11,COc1ccc(CNC2CCCCC2)cc1,-5.38%
12,CCN(C(=O)CSc1ncnc2c1cnn2-c1ccccc1)C1CCS(=O)(=O)C1 (stereo unspecified),8.44%
13,Cc1ccc(CC(=O)N(C)CC(=O)N(CC(C)C)c2c(N)n(CC(C)C)c(=O)[nH]c2=O)cc1C,-5.01%
14,Cc1noc(C)c1C(=O)OC(C)C(=O)Nc1ccc2c(c1)OCO2 (stereo unspecified),-0.736%
15,CCc1cc(-c2n[nH]c(=S)n2CC(C)C)cs1,94.7% (active)
16,CCN(CC(=O)NCc1ccc(Cl)cc1)C(=O)c1c(C)noc1C,-1.1%
17,O=C(c1ccc(Cl)cc1)c1cnc(Nc2ccccc2)s1,24.8%
18,COc1cc(/C=C(\C#N)c2nc3c(s2)CC(C)CC3)ccc1O (stereo unspecified),70%
19,Cc1c(C)n2c(SCC(=O)NC3CCCC3)nnc2[nH]c1=O,2.18%
20,COc1ccc(-c2nc3cnccn3c2NC2CCCCC2)cc1-c1cccc(Cl)c1,3.7%
21,CC1CCCCC12NC(=O)N(CC(=O)N1CCN(c3ccccc3)CC1)C2=O (stereo unspecified),33.6%

row,SMILES,inhibition
1,COc1ccc(S(=O)(=O)N(C)C[C@@H]2Oc3ccc(NS(=O)(=O)c4cn(C)cn4)cc3C(=O)N([C@@H](C)CO)C[C@@H]2C)cc1,0.531%
2,O=C(Nc1ccc(S(=O)(=O)N2CCCCC2)cc1)C1CCN(C(=O)c2ccc(F)cc2)CC1,-0.325%
3,Cc1ccc(CS(=O)(=O)c2ncc(Cl)c(C(=O)Nc3nnc(C)s3)n2)cc1,97.5% (active)
4,C=CCC(NCc1ccco1)c1ccc(OC)cc1 (stereo unspecified),1.8%
5,COc1cc(SC)ccc1C(=O)NNC(=O)C1COc2ccccc2O1 (stereo unspecified),0.292%
6,COc1ccccc1NS(=O)(=O)c1ccc(C)c(C(=O)NNC(=O)c2csc(N3CCOCC3)n2)c1,-6.78%
7,O=C(NCCCc1ccccc1)C1CCC(=O)N(CCc2ccc(Cl)cc2)C1 (stereo unspecified),0.977%
8,CC(Sc1nn(-c2ccc(Cl)cc2)c(=S)s1)C(=O)NCC1CCCO1 (stereo unspecified),-12.1%
9,Cc1cc(C)cc(NC(=O)CSCc2cnn(-c3ccccc3)c2-n2cccc2)c1,-4.84%
10,CC(=O)Nc1ccc(S(=O)(=O)NC(C)C(=O)OCCOc2ccc(F)cc2)cc1 (stereo unspecified),0.524%
11,OC(COCc1ccco1)CN1CCN(c2ccccc2)CC1 (stereo unspecified),74.6%
12,CC1CCCC(NC(=O)c2cccc(N3CCCC3=O)c2)C1C (stereo unspecified),0.109%
13,COc1ccc(S(=O)(=O)Nc2ccc(O)c(Sc3nc4ccccc4s3)c2)cc1,17.5%
14,CC1CCN(C(=O)CCNC(=O)c2ccccc2)CC1,0.139%
15,CC(=O)Nc1ccc(S(=O)(=O)Nc2ccc(N3CCOCC3)c(F)c2)cc1,3.94%
16,CN(c1ccc(O)cc1)c1nc(-c2cccnc2)cs1,95.1% (active)
17,Cn1c(SCC(=O)N/N=C/c2ccc(O)c(O)c2)nc2ccccc21,98.9% (active)
18,C=C(C)COc1ccc(-c2n[nH]c(C)c2-c2ccccc2OC)c(O)c1,-0.153%
19,CCC(=O)c1ccc(OCC(=O)Nc2ccc(N3CCCCC3)cc2)cc1,-9.1%
